Test [1] addresses Calcium and integrin-binding protein 1 (Homo sapiens) (UniProt Q99828). The test can be described thus: Primary qHTS for Identification of Calcium Integrin Binding Protein 1 (CIB1) Competitor (AID 1508620).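 Also: GST tagged CIB1 binding a fluorescein labelled alphaIIb integrin peptide tracer; top concentration of the series differs between compounds.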 The method, boiled down:
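Fluorescence polarization competition: CIB1-GST (1 uM final) preincubated with compound 15 min at room temperature, then FITC-labeled alphaIIb peptide (100 nM final) added for another 15 min. Polarization read at Ex 480/Em 540.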
On the technique in general: In qHTS, concentration-response curves come from the screen itself.

Test [2] in a line: Primary qHTS for inhibitors of nuclear receptor binding SET domain protein 2 (NSD2) in an isogenic RCH-ACV NSD2 p.E1099K mutant (9B) (AID 1645876). Also: nearly all actives have a fitted effect of over 70% in size. Also: potency is read from the fitted curve at half-maximal effect.

Structures are written as SMILES. Results filed as inconclusive are left out. A number with no mark means an inactive call. Activity calls are given as the source filed them. Calls follow the shape of the dose curve; as a rule, active = well fitted inhibition curve with a large enough effect; inconclusive = small, poorly fitted or top-dose-only effect; inactive = flat fitted curve, though single readings scatter.
% is scaled to controls: 0 for no effect and ±100 for the full control effect.

Calcium and integrin-binding protein 1 (Homo sapiens), sequence (Q99828 whole entry, looked up): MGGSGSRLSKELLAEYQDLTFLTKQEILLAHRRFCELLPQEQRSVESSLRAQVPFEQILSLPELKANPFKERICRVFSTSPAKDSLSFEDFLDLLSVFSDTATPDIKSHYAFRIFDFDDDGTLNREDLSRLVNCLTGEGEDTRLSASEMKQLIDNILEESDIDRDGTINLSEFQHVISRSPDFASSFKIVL

Regarding `C[C@@H]1O[C@@H](O[C@H]2[C@H](O)[C@@H](O[C@@H]3O[C@H](CO)[C@@H](O)[C@H](O[C@@H]4O[C@H](CO)[C@@H](O)[C@H](O)[C@H]4O)[C@H]3O)[C@H](O[C@H]3CC[C@@]4(C)C(=CC[C@@H]5C4CC[C@@]4(C)C5C[C@@H]5OC6(CC[C@@](C)(CO[C@@H]7O[C@H](CO)[C@@H](O)[C@H](O)[C@H]7O)O6)[C@@H](C)[C@@H]54)C3)O[C@@H]2CO)[C@H](O)[C@H](O)[C@H]1O` (stereo partly drawn), the activity change, negative = inhibition in test [1] is -1.49% [at 12.4 µM]. Also, the activity change, negative = viability loss in test [2] was -19.9% [at 9.23 µM].
In the case of `C=C[C@H]1[C@H](O[C@@H]2O[C@H](CO)[C@@H](O)[C@H](O)[C@H]2O)OC=C(C(=O)OC)[C@H]1CC(=O)O`, the Potency entry in test [1] and in test [2] was “inactive” in each case.
As to `COc1cc2c3c(cc4ccccc4c3c1O)NC2=O`, the Potency result in test [1] and in test [2] was “inactive” throughout.
With `CC(C)=CCC[C@](C)(O[C@@H]1O[C@H](CO[C@@H]2O[C@H](CO)[C@@H](O)[C@H](O)[C@H]2O)[C@@H](O)[C@H](O)[C@H]1O)C1CC[C@]2(C)[C@@H]1[C@H](O)CC1[C@@]3(C)CC[C@H](O[C@@H]4O[C@H](CO)[C@@H](O)[C@H](O)[C@H]4O[C@@H]4O[C@H](CO)[C@@H](O)[C@H](O)[C@H]4O)C(C)(C)[C@@H]3CC[C@]12C` (stereo partly drawn), the Potency entry in test [1] was “inactive”. Moreover, in test [2], the activity change, negative = viability loss was -10.6% [at 9.23 µM].
As for `C=C1C(=O)OC2CC(C)=C(C(C)CCCO)C(O)C12` (stereo not drawn), the Potency entry in test [1] and in test [2] was “inactive” in each case.
With `CC1CC(C(O)C(C)(C)O)OC2CC3(C)C4(C)CCC5C(C)(C)C(=O)CCC5(C)C4CCC3(O)C12O` (stereo not drawn), the Potency result in test [1] and in test [2] was “inactive” in each case.
Regarding `COc1cc(/C=C/C=O)cc(OC)c1O[C@@H]1O[C@H](CO)[C@@H](O)[C@H](O)[C@H]1O`, the Potency result in test [1] and in test [2] was “inactive” each time.
With `CC(=O)/C=C/[C@H]1[C@](C)(O)[C@@H](O)[C@H](OC(C)=O)C2C(C)(C)CCC[C@@]21C` (stereo partly drawn), the Potency result in test [1] and in test [2] was “inactive” in each case.
On to `C=C1C[C@]23C[C@H]1CC[C@H]2[C@]1(C)CCC[C@@](C)(C(=O)O)[C@H]1[C@@H]3C(=O)O`, for which the Potency result in test [1] and in test [2] was “inactive” throughout.
Take `CC1(C)CCC2(C(=O)OC3OC(CO)C(O)C(O)C3O)CCC3(C)C(=CCC4C5(C)CCC(OC6OC(C(=O)O)C(OC7OC(CO)C(O)C(O)C7O)C(OC7OC(CO)C(O)C(O)C7O)C6O)C(C)(C)C5CCC43C)C2C1` (stereo not drawn): the Potency result in test [1] is “inactive”. The activity change, negative = viability loss in test [2] is -4.92% [at 9.23 µM].
Take `COC1CC(O[C@H]2CC[C@@]3(C)C(=CC[C@]4(O)C3[C@H](OC(C)=O)[C@@H](OC(=O)c3ccccc3)[C@]3(C)[C@@H](C(C)=O)CC[C@@]34O)C2)OC(C)C1OC1CC(OC)C(OC2CC(OC)C(OC3OC(C)C(OC4OC(CO)C(O)C(O)C4O)C(OC)C3O)C(C)O2)C(C)O1` (stereo partly drawn): the activity change, negative = inhibition in test [1] was -4.32% [at 12.4 µM]. In addition, the activity change, negative = viability loss in test [2] is -11.2% [at 9.23 µM].
As for `FC(F)(F)c1cc(-c2ncn(/C=C\c3nnco3)n2)cc(C(F)(F)F)c1`, the Potency result in test [1] was “inactive”. In addition, the Potency in test [2] was 2300 nM (active).
The like results for `COC(=O)C[C@H]1C(C)(C)[C@H](OC(C)=O)C2CC3=C4CC(=O)O[C@@H](c5ccoc5)[C@]4(C)CCC3[C@@]1(C)C2=O` (stereo partly drawn) were, in that order, “inactive” and “inactive”.
`Nc1nc2c(ncn2[C@@H]2O[C@@H]3COP(=O)(O)O[C@H]3[C@H]2O)c(=O)[nH]1`: the Potency result in test [1] and in test [2] was “inactive” throughout.
In the case of `COc1cc(O)cc(C)c1C(=O)O[C@@H]1[C@H](O)[C@@H](CO)O[C@H]1n1ccc(=O)[nH]c1=O`, the Potency entry in test [1] and in test [2] was “inactive” in each case.
Turning to `O=C1NC(=O)C(c2cn(-c3ccccc3)nc2-c2ccc(F)cc2)N1` (stereo not drawn), the Potency result in test [1] and in test [2] was “inactive” each time.
In the case of `COc1cc2occc2c(O[C@@H]2O[C@H](CO)[C@@H](O)[C@H](O)[C@H]2O)c1CCC(=O)O`, the Potency entry in test [1] and in test [2] was “inactive” throughout.
`CC(=O)OC1CC2(C)C3=CCC4(C)C5C(O)C(O)C(C(C)C)C5(C)CCC4(C)C3CCC2C(C)(C)C1OC1OC(CO)C(O)C(O)C1O` (stereo not drawn): the Potency entry in test [1] and in test [2] was “inactive” each time.
With `C=C1C(O)C(O)C2(CC3C(C)=CCC4C(C)(CO)CCCC34C)OC2C1O` (stereo not drawn), the Potency entry in test [1] and in test [2] was “inactive” each time.
Consider `C=C(CO)C12OC1C1(C)C(=CC2=O)C(O)C(O)CC1C` (stereo not drawn), for which the Potency entry in test [1] and in test [2] was “inactive” each time.
As to `CC1=CC(=O)CC(C)(C)C1CCC(C)O[C@@H]1O[C@H](CO[C@@H]2OC[C@@H](O)[C@H](O)[C@H]2O)[C@@H](O)[C@H](O)[C@H]1O` (stereo partly drawn), the Potency result in test [1] and in test [2] was “inactive” in each case.
On to `C[C@@H]1N[C@H]2N(C1=O)c1ccccc1[C@@]2(O)C[C@@H]1C(=O)N[C@@H](C)c2nc3ccccc3c(=O)n21`, for which the Potency result in test [1] and in test [2] was “inactive” each time.
Turning to `CC1=C(COC2OC(CO)C(O)C(O)C2O)C(C(CO)C(=O)O)CC1` (stereo not drawn), the Potency result in test [1] and in test [2] was “inactive” each time.
`CC1(C)CC[C@]2(C(=O)O[C@@H]3O[C@H](CO[C@@H]4O[C@H](CO)[C@@H](O)[C@H](O)[C@H]4O[C@@H]4O[C@H](CO)[C@@H](O)[C@H](O)[C@H]4O)[C@@H](O)[C@H](O[C@@H]4O[C@H](CO)[C@@H](O)[C@H](O)[C@H]4O)[C@H]3O)CC[C@]3(C)C(=CCC4[C@@]5(C)CC[C@@H](O)[C@@](C)(C(=O)O[C@@H]6O[C@H](CO)[C@@H](O)[C@H](O)[C@H]6O)C5CC[C@]43C)[C@@H]2C1` (stereo partly drawn): in test [1], the activity change, negative = inhibition is -1.15% [at 12.4 µM]. Besides, in test [2], the outcome was “inactive [at 9.23 µM]”.
